Active and inactive are the calls of the source. The calls were made as follows: active = hit-call score of the fitted dose curve at least 0.9, where 1 is the maximum; inactive = score below 0.9.
Tests used:
[1] = molecular target: CCAAT/enhancer-binding protein beta (Homo sapiens) (UniProt P17676); assay: ATG_C_EBP_CIS: Attagene CIS-FACTORIAL HepG2 Assay for human CCAAT/Enhancer Binding Protein (C/EBP) beta (AID 2282927); settings: HepG2 Attagene cis-factorial transcription factor reporter; actives raise or lower the signal
In short: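 HepG2, transient MRTU transfection, 24 h treatment. RT-PCR plus CE fluorescence; DMSO negative control, bidirectional fit.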

[2] = ATG_CMV_CIS: Attagene CIS-FACTORIAL HepG2 Assay for human CMV (Internal Marker) (AID 2282928); settings: HepG2 CMV promoter reporter, transcription factor profiling; actives raise or lower the signal;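 also: endpoint acts as a background internal control marker rather than a target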
In short: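 Cell system: HepG2, transiently transfected multiple reporter units under cis promoters. Exposure: 24 h. Detection: RT-PCR, FAM labeling, HpaI digestion, capillary electrophoresis. Analysis: bidirectional, DMSO baseline.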

[3] = ATG_DR4_LXR_CIS: Attagene CIS-FACTORIAL HepG2 Assay for human Liver X Receptor (LXR), DR4 submotif (AID 2282929); settings: HepG2 Attagene DR4 cis-reporter, mRNA transcription; actives raise or lower the signal
In short: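 The endpoint is DR4-element-driven reporter transcripts after 24 h chemical exposure of transfected HepG2 cells. These were measured via RT-PCR and capillary electrophoresis, and gain or loss of signal was fitted relative to DMSO controls.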

[4] = molecular target: Aryl hydrocarbon receptor (Homo sapiens) (UniProt P35869); assay: ATG_Ahr_CIS: Attagene CIS-FACTORIAL HepG2 Assay for human Aryl Hydrocarbon Receptor (Ahr) (AID 2282930); settings: HepG2 AhR cis-factorial reporter transcription; actives raise or lower the signal
In short: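 Endogenous factor activity is tracked through cis-promoter reporter units transfected into HepG2 cells. Transcript levels at 24 h are read by fluorescent RT-PCR and capillary electrophoresis, with activity in either direction scored relative to DMSO.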

[5] = ATG_AP_1_CIS: Attagene CIS-FACTORIAL HepG2 Assay for human Activator Protein 1 (AP-1) (AID 2282931); settings: HepG2 Attagene cis-factorial AP-1 reporter mRNA; actives raise or lower the signal
In short: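 Readout is reporter transcript level from endogenous transcription factor activity, quantified by RT-PCR with fluorescent primer extension and capillary electrophoresis. Transiently transfected HepG2 cells, 24 h exposure. Curves fitted both directions versus DMSO.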

[6] = ATG_AP_2_CIS: Attagene CIS-FACTORIAL HepG2 Assay for human Activator Protein 2 (AP-2) (AID 2282932); settings: HepG2 AP-2 cis-reporter, Attagene transcription factor profiling; actives raise or lower the signal
In short: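 HepG2 cells transiently transfected with cis-element reporter units and exposed for 24 h. Reporter mRNA measured by RT-PCR, FAM labelling, HpaI digestion and capillary electrophoresis. Changes in either direction fitted relative to DMSO.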

[7] = ATG_BRE_CIS: Attagene CIS-FACTORIAL HepG2 Assay for human Bone Morphogenetic Protein (BMP) Response Element (BRE) (AID 2282933); settings: HepG2 BMP response element reporter, Attagene transcription factor profiling; actives raise or lower the signal
In short: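 Endogenous transcription factor activity at a BMP response element was monitored in transfected HepG2 cells 24 h after dosing. Fluorescent RT-PCR products were resolved by capillary electrophoresis, and activity was fitted in both directions versus DMSO.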

[8] = molecular target: Retinoic acid receptor alpha (Homo sapiens) (UniProt P10276); assay: ATG_DR5_RAR_CIS: Attagene CIS-FACTORIAL HepG2 Assay for human Retinoic Acid Receptor Alpha (RARE), DR5 submotif (AID 2282934); settings: HepG2 Attagene cis-factorial RARE DR5 reporter, mRNA; actives raise or lower the signal
In short: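 After 24 h of chemical exposure, transiently transfected HepG2 cells were lysed for total RNA; the DR5-regulated reporter transcript was quantified via RT-PCR and capillary electrophoresis, with activity fitted bidirectionally against DMSO.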

[9] = molecular target: Transcription factor E2F1 (Homo sapiens) (UniProt Q01094); assay: ATG_E2F_CIS: Attagene CIS-FACTORIAL HepG2 Assay for human E2F Transcription Factor 1 (AID 2282935); settings: HepG2 Attagene cis-reporter, E2F reporter RNA transcripts; actives raise or lower the signal
In short: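 Endogenous E2F1 activity read through cis-promoter reporter units transfected into HepG2. After 24 h compound treatment, reporter mRNA measured by RT-PCR, HpaI digestion and capillary electrophoresis. Bidirectional fit versus DMSO.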

[10] = ATG_E_Box_CIS: Attagene CIS-FACTORIAL HepG2 Assay for human Enhancer Box (E-box) (AID 2282936); settings: HepG2 E-box cis-reporter transcription, actives raise or lower the signal
In short: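 HepG2 cells transiently transfected with multiplexed cis-element reporter units, dosed 24 h; reporter mRNA quantified by RT-PCR, 6-FAM labelling, HpaI digestion and capillary electrophoresis. E-box (USF1) signal fitted bidirectionally vs DMSO.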

[11] = ATG_M_61_CIS: Attagene CIS-FACTORIAL HepG2 Assay for M61 Transcription Factor (Internal Marker) (AID 2282937); settings: HepG2 Attagene CIS-FACTORIAL M61 internal marker reporter; actives raise or lower the signal
In short: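 Readout is reporter mRNA by RT-PCR, fluorescent primer extension and capillary electrophoresis, with gain or loss fitted relative to DMSO. Transfected HepG2 cells carrying endogenous-TF-driven cis reporters were exposed to chemicals for 24 hours.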

[12] = ATG_EGR_CIS: Attagene CIS-FACTORIAL HepG2 Assay for human Early Growth Response 1 (EGR1) (AID 2282938); settings: HepG2 Attagene CIS-FACTORIAL EGR reporter mRNA; actives raise or lower the signal
In short: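 After 24 h compound exposure, RNA from reporter-transfected HepG2 cells was reverse-transcribed, PCR-amplified, fluorescently labelled and resolved by capillary electrophoresis. EGR1 reporter transcript changes, up or down, were fitted against DMSO, reflecting endogenous transcription-factor activity.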

[13] = ATG_Ets_CIS: Attagene CIS-FACTORIAL HepG2 Assay for human Erythroblast Transformation Specific (ETS) (AID 2282941); settings: HepG2 ETS cis-reporter transcription, actives raise or lower the signal
In short: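 After transient cis-reporter transfection, HepG2 cells receive test chemical for 24 h. Reporter mRNA levels, measured by RT-PCR and capillary electrophoresis fluorescence, are analysed bidirectionally relative to the DMSO baseline.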

[14] = molecular target: Hepatocyte nuclear factor 3-beta (Homo sapiens) (UniProt Q9Y261); assay: ATG_FoxA2_CIS: Attagene CIS-FACTORIAL HepG2 Assay for human Forkhead box A2 (FOXA2) (AID 2282942); settings: HepG2 cis-reporter transcription factor activity, 24 h; actives raise or lower the signal
In short: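 Endogenous transcription factor activity is captured via cis-element-driven reporter transcripts in transfected HepG2. Total RNA taken at 24 h post-dosing; labelled RT-PCR products resolved by capillary electrophoresis. Gain or loss fitted versus DMSO.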

[15] = ATG_FoxO_CIS: Attagene CIS-FACTORIAL HepG2 Assay for human Forkhead box O (FoxO) (AID 2282943); settings: HepG2 Attagene cis-reporter, FoxO element, mRNA; actives raise or lower the signal
In short: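 Transfected HepG2 reporter cells exposed to test chemical for 24 h; reporter RNA measured by reverse transcription, PCR and fluorescent capillary electrophoresis; curves fitted for increases and decreases against DMSO.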

[16] = ATG_GATA_CIS: Attagene CIS-FACTORIAL HepG2 Assay for human GATA Binding Protein (AID 2282944); settings: HepG2 GATA cis-element reporter, Attagene multiplex mRNA; actives raise or lower the signal
In short: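 Endogenous transcription factor activity was captured through cis-promoter-driven reporters in transfected HepG2 cells. After 24 h exposure, reporter transcripts were quantified by RT-PCR with fluorescent capillary electrophoresis, and responses fitted both directions against DMSO.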

[17] = ATG_CRE_CIS: Attagene CIS-FACTORIAL HepG2 Assay for human cAMP Responsive Element (CRE) binding protein 3 (AID 2282926); settings: HepG2 CRE cis-reporter, Attagene multiplexed mRNA; actives raise or lower the signal
In short: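 Endogenous CRE-binding activity in HepG2 is reported through a cis-regulated transfected reporter. Following a day of exposure, mRNA levels are determined by reverse transcription PCR and fluorescent fragment analysis; fits run in both directions versus DMSO.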

[18] = ATG_M_19_CIS: Attagene CIS-FACTORIAL HepG2 Assay for M19 Transcription Factor (Internal Marker) (AID 2282939); settings: HepG2 Attagene CIS-FACTORIAL M19 internal marker reporter; actives raise or lower the signal
In short: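 Background-control endpoint from a multiplexed HepG2 reporter panel. Cells carrying cis-regulated reporter constructs are treated 24 h, then reporter transcripts are amplified, fluorescently labelled and sized by capillary electrophoresis. DMSO defines baseline.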

[19] = ATG_ERE_CIS: Attagene CIS-FACTORIAL HepG2 Assay for Estrogen Response Element (ERE) (AID 2282940); settings: HepG2 ERE cis-reporter, Attagene RNA transcript; actives raise or lower the signal
In short: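 Cells used were human hepatoma HepG2, transfected with multiple reporter transcription units under cis-regulatory promoters. Reporter mRNA, read 24 h post-dosing via fluorescent RT-PCR products on capillary electrophoresis, was fitted bidirectionally relative to DMSO.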

Sequence of Retinoic acid receptor alpha (Homo sapiens) (P10276 whole entry, looked up): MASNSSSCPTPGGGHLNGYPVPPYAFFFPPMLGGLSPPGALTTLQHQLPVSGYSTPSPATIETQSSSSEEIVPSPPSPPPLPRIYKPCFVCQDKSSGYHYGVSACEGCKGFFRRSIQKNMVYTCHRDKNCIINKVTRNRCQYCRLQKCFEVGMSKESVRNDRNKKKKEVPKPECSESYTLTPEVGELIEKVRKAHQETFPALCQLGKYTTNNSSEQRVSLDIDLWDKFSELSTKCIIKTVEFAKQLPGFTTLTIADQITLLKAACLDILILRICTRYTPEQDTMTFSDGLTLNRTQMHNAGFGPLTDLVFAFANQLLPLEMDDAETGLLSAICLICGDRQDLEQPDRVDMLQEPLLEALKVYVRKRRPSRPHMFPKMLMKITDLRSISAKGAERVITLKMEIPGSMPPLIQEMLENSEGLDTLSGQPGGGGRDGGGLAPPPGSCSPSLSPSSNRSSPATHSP
Sequence of Hepatocyte nuclear factor 3-beta (Homo sapiens) (Q9Y261 whole entry, looked up): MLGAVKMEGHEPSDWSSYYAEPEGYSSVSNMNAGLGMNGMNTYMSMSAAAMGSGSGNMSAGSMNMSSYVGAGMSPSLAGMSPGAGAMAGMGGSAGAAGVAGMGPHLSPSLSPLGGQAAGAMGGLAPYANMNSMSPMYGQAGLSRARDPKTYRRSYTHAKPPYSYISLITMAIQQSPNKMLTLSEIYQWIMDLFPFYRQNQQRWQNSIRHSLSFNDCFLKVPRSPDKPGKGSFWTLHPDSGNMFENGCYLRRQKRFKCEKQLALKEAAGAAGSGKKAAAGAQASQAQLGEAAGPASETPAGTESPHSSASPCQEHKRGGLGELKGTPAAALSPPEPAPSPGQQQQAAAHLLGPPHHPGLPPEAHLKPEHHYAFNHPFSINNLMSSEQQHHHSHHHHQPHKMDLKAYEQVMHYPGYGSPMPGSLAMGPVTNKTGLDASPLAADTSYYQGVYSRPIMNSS
Sequence of Transcription factor E2F1 (Homo sapiens) (Q01094 whole entry, looked up): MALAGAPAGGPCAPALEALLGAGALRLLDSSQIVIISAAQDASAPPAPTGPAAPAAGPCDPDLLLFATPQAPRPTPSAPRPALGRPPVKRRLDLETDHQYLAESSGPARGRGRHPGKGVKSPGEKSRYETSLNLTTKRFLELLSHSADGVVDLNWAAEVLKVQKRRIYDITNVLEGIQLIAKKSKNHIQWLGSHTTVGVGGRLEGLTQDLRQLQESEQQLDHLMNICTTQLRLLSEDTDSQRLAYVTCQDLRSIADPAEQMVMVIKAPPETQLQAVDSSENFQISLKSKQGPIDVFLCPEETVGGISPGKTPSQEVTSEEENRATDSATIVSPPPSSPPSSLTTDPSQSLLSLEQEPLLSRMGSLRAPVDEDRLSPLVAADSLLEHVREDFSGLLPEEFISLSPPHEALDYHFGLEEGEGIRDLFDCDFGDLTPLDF
Sequence of CCAAT/enhancer-binding protein beta (Homo sapiens) (P17676 whole entry, looked up): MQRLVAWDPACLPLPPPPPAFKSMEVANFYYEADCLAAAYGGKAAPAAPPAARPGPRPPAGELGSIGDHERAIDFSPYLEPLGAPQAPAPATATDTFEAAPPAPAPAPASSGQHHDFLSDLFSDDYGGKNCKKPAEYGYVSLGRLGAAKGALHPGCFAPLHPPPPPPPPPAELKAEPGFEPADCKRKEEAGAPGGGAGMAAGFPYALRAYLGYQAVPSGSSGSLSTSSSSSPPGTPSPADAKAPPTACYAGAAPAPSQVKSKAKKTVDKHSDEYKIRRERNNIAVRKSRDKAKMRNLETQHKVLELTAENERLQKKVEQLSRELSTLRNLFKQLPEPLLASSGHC
Sequence of Aryl hydrocarbon receptor (Homo sapiens) (P35869 whole entry, looked up): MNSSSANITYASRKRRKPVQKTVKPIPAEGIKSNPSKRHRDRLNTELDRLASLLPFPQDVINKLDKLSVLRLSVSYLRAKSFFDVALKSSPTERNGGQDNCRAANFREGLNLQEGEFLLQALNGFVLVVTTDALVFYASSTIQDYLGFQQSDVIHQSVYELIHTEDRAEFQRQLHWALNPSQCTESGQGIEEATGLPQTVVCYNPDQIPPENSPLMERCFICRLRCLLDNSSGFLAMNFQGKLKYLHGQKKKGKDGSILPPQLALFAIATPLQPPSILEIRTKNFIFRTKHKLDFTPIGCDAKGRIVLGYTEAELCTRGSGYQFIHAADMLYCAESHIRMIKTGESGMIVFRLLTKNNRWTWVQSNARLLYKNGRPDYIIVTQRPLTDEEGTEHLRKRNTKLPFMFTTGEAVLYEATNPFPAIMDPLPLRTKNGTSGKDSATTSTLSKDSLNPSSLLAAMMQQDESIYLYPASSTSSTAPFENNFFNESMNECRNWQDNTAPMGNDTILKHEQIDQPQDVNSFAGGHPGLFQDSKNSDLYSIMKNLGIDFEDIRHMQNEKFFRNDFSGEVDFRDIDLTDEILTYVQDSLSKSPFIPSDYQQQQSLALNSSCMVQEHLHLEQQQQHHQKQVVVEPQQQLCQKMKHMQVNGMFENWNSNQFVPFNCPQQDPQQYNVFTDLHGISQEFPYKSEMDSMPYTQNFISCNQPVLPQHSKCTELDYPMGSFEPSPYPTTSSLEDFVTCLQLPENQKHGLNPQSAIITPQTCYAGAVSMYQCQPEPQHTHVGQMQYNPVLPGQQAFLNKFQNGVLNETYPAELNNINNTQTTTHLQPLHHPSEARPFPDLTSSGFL

With `C=CC(=O)NCOCCCC` the outcome [1] was “inactive”, the outcome [2] was “inactive” and the outcome [3] was “inactive”. The outcome [4] was “inactive”, the outcome [5] was “inactive” and the outcome [6] was “inactive”. For the same compound, the outcome [7] was “inactive”, the outcome [8] was “inactive” and the outcome [9] was “inactive”. The outcome [10] was “inactive”, the outcome [11] was “inactive” and the outcome [12] was “inactive”. The outcome [13] was “inactive”, the outcome [14] was “inactive” and the outcome [15] was “inactive”. The outcome [16] was “inactive”.
For `C=CCCCCCCCCO`, the outcome [17] was “inactive”, the outcome [1] was “inactive” and the outcome [2] was “inactive”. For the same compound, the outcome [3] was “inactive”, the AC50 [4] was 29.3 µM (active) and the outcome [5] was “inactive”. For the same compound, the outcome [6] was “inactive”, the outcome [7] was “inactive” and the outcome [9] was “inactive”. The outcome [10] was “inactive”, the outcome [11] was “inactive” and the outcome [12] was “inactive”. The outcome [18] was “inactive”, the outcome [19] was “inactive” and the outcome [13] was “inactive”. For the same compound, the outcome [14] was “inactive”, the outcome [15] was “inactive” and the outcome [16] was “inactive”.
With `C=CCCCCCCCCOC(C)=O` the outcome [17] was “inactive”, the outcome [1] was “inactive” and the outcome [2] was “inactive”. For the same compound, the outcome [3] was “inactive”, the outcome [4] was “inactive” and the outcome [5] was “inactive”. The outcome [7] was “inactive”, the outcome [8] was “inactive” and the outcome [9] was “inactive”. For the same compound, the outcome [10] was “inactive”, the outcome [12] was “inactive” and the outcome [18] was “inactive”. For the same compound, the outcome [19] was “inactive”, the outcome [13] was “inactive” and the outcome [14] was “inactive”. For the same compound, the outcome [15] was “inactive” and the outcome [16] was “inactive”.
With `C1CNCCN1` the outcome [17] was “inactive”, the outcome [1] was “inactive” and the outcome [4] was “inactive”. For the same compound, the outcome [5] was “inactive”, the outcome [6] was “inactive” and the outcome [7] was “inactive”. For the same compound, the outcome [8] was “inactive”, the outcome [9] was “inactive” and the outcome [10] was “inactive”. The outcome [11] was “inactive”, the outcome [12] was “inactive” and the outcome [18] was “inactive”. For the same compound, the outcome [19] was “inactive”, the outcome [13] was “inactive” and the outcome [14] was “inactive”. The outcome [15] was “inactive” and the outcome [16] was “inactive”.
In the case of `O=C(O)C(F)(F)C(F)(F)C(F)(F)C(F)(F)C(=O)O`, the outcome [17] is reported as “inactive”, the outcome [1] is reported as “inactive” and the outcome [2] is reported as “inactive”. For the same compound, the outcome [3] was “inactive”, the outcome [4] was “inactive” and the outcome [5] was “inactive”. For the same compound, the outcome [6] was “inactive”, the outcome [7] was “inactive” and the outcome [8] was “inactive”. The outcome [9] was “inactive”, the outcome [10] was “inactive” and the outcome [11] was “inactive”. The outcome [12] was “inactive”, the outcome [18] was “inactive” and the outcome [14] was “inactive”. For the same compound, the outcome [15] was “inactive” and the outcome [16] was “inactive”.
In the case of `CCOC(=O)[C@H](O)[C@@H](O)C(=O)OCC`, the outcome [17] is reported as “inactive”, the outcome [1] is reported as “inactive” and the outcome [2] is reported as “inactive”. The outcome [3] was “inactive”, the outcome [4] was “inactive” and the outcome [5] was “inactive”. The outcome [6] was “inactive”, the outcome [7] was “inactive” and the outcome [8] was “inactive”. The outcome [9] was “inactive”, the outcome [10] was “inactive” and the outcome [11] was “inactive”. The outcome [12] was “inactive”, the outcome [18] was “inactive” and the outcome [19] was “inactive”. The outcome [13] was “inactive”, the outcome [14] was “inactive” and the outcome [15] was “inactive”. The outcome [16] was “inactive”.
With `C=C(C)C(=O)OCC(O)COc1ccc(C(C)(C)c2ccc(OCC(O)COC(=O)C(=C)C)cc2)cc1` (configuration not stated) the outcome [17] was “inactive”, the outcome [1] was “inactive” and the outcome [2] was “inactive”. For the same compound, the outcome [3] was “inactive”, the outcome [4] was “inactive” and the AC50 [5] was 63.7 µM (active). The AC50 [7] was 24.8 µM (active), the outcome [8] was “inactive” and the outcome [9] was “inactive”. The outcome [10] was “inactive”, the outcome [11] was “inactive” and the AC50 [12] was 39.8 µM (active). For the same compound, the outcome [18] was “inactive”, the outcome [19] was “inactive” and the AC50 [13] was 100 µM (active). For the same compound, the outcome [14] was “inactive”, the outcome [15] was “inactive” and the AC50 [16] was 166 µM (active).

— PubChem BioAssay (EPA / NIEHS)
